Bioassay records (PubChem)
CCHFV vOTU inh: CCHFV vOTU protease inhibition; Pep-AMC fluorescence; inhibition, % at 11.5 µM; actives 0.55% (n = 370,000); AID 651958; in the data active = inhibition above about 30%
BoNT-A LC inh2: BoNT A light chain protease inhibition; multiplex microsphere protease substrate cleavage, flow cytometry; inhibition, % at 10 µM; actives 0.17% (n = 360,000)
SARS 3CLpro inh: SARS-CoV 3CLpro protease inhibition; actives 0.14% (n = 290,000); P0C6X7; recombinant SARS-CoV 3CLpro, quenched FRET peptide cleavage; inhibition, % at 6 µM; in the data active = inhibition above about 12%
BoNT-F LC inh: inhibitors of Botulinum neurotoxin F light chain protease | Multiplex microsphere protease cleavage assay, flow cytometry | inhibition, % at 10 µM | actives 0.22% (n = 360,000); in the data active = inhibition above about 35%, passing the limit was not always enough; inconclusive = no clear call, values can overlap the other calls
Anthrax LF prot: anthrax lethal factor protease inhibition; P15917; multiplex microsphere protease cleavage assay, LF; AID 588501; inhibition, % at 10 µM; actives 0.12% (n = 360,000)
Target sequence (P15917 whole entry, looked up): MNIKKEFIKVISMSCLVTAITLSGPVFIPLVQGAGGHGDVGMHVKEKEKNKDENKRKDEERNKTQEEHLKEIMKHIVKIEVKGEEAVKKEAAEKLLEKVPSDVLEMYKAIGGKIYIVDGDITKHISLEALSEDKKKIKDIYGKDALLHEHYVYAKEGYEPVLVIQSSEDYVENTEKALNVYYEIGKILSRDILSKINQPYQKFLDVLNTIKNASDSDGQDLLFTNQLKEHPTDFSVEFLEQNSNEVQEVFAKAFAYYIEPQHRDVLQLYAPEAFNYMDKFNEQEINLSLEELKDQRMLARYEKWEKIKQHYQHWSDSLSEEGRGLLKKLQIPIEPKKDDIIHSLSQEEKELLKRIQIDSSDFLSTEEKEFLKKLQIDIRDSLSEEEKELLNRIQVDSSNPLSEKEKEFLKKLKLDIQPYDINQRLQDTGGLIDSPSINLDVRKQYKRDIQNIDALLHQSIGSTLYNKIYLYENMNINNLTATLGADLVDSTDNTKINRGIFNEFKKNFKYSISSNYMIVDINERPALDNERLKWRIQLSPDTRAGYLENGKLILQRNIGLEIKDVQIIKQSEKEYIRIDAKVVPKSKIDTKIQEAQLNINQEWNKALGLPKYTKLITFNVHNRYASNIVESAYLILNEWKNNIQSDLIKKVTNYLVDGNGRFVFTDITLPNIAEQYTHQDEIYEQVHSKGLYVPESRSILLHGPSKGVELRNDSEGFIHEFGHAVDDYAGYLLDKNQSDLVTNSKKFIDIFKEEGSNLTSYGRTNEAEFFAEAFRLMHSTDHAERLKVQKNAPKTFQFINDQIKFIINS
Autofluor counter: counter-screen for toxin protease inhibitors: compound fluorescence; AID 624483; fluorescence intensity (test concentration not listed); actives 3.1% (n = 360,000); compound autofluorescence counterscreen, microsphere flow cytometry; stronger effect = higher value; in the data active = fluorescence intensity above about 16000; inconclusive = no clear call, values can overlap the other calls
Large screens that a line does not name were inactive. Hits are enriched below; roughly 3.9% of the tested compounds scored in any of these assays. Rule as the data show it, unless noted: active = inhibition above about 30%; inconclusive = no clear call, values can overlap the other calls; inactive = below that.

CCOC(=O)N1CCN(C(=O)CN(C2CCCCC2)S(=O)(=O)c2ccc(Cl)cc2)CC1	Autofluor counter 22589
O=C1CC(c2ccccc2)CC(=O)C1CS(=O)(=O)c1ccccc1 (centres undefined)	none
CCCOc1ccccc1NC(=O)c1ccc([N+](=O)[O-])cc1	none
CC(C)(C)OC(=O)N[C@@H](Cc1ccccc1)c1nnc(SCC(=O)O)o1	none
CC1=NC(=O)C(N=Nc2cccc(O)c2)N1c1ccccc1 (centres undefined)	Autofluor counter 16879
COc1ccc(Cn2cnc3c([N+](=O)[O-])c(C)c(C)cc32)cc1	Autofluor counter 25028
Cc1ccc(Nc2cnn(C34CC5CC(CC(CC(=O)O)(C5)C3)C4)c(=O)c2Cl)cc1	SARS 3CLpro inh 12
CCOC(=O)c1cc(-c2ccc(OC)cc2)n(CCC(=O)NCCN2CCC(C)CC2)c1C	none
COC(=O)COC(=O)c1ccc(-n2nnnc2SC)cc1	Autofluor counter 22577
CCOc1ccc(NC(=O)CN2C(=O)NC(C)(c3ccc4c(c3)OCCCO4)C2=O)cc1OCC (centres undefined)	none (no result: SARS 3CLpro inh)
Cn1c(CN2CCCC2)c(C#N)c2ccccc21	none
Cc1cc(C(=O)O)c(C)o1	none (no result: BoNT-A LC inh2, SARS 3CLpro inh, BoNT-F LC inh, Anthrax LF prot, Autofluor counter)
Cc1c(-c2ccccc2)[n+](=O)c2c(n1[O-])CCC2	none
CC1CCCN(C(=O)CCS(=O)(=O)Cc2ccccc2)C1 (centres undefined)	Autofluor counter 16402
Cc1cccnc1NC(=O)c1csnn1	none
COC(=O)C1=C(C)N(Cc2ccccc2C(F)(F)F)C(=NCc2ccc3c(c2)OCO3)NC1c1ccccc1 (centres undefined)	none (no result: BoNT-A LC inh2, SARS 3CLpro inh, BoNT-F LC inh, Anthrax LF prot, Autofluor counter)
CCN(CC)C(=O)C1CC(c2ccc(OC)cc2)=NO1 (centres undefined)	Autofluor counter 20968
Cc1cccc(Nc2nc(NC(C)C)nc(Oc3ccc(=O)n(C)n3)n2)c1	Autofluor counter 23566
Cc1ccc2c(c1)CCCN2C(=O)c1ccc2c(c1)OCO2	Autofluor counter 23514
CC(C)(C)OC(=O)N[C@@H](Cc1ccccc1)c1nnc(SCC(=O)c2ccc(Cl)cc2)o1	Autofluor counter 19238
O=C(CN1CCN(c2nc(-c3ccccc3)cs2)CC1)Nc1ccc(Cl)cc1	none (no result: BoNT-A LC inh2, SARS 3CLpro inh, BoNT-F LC inh, Anthrax LF prot, Autofluor counter)
N#Cc1cc(Nc2c(N)nc[nH]c2=O)c([N+](=O)[O-])cc1C#N	none
O=C(CC(=O)c1ccccc1)c1ccccc1	none (no result: SARS 3CLpro inh)
Cc1ccc(C)c(S(=O)(=O)N2CCN(C(=O)c3cnccn3)CC2)c1	Autofluor counter 23149
N=c1c(C(=O)NCCc2ccccc2)cc2c(=O)n3ccccc3nc2n1Cc1ccco1	none
C=CCNC(=O)c1ccc(N(C)S(=O)(=O)c2ccc(OC)cc2)cc1	Autofluor counter 16765
CCOc1ccc(C2c3[nH]c4ccccc4c3C[C@H]3C(=O)N(C4CC4)CC(=O)N23)cc1OC (some centres undefined)	none
O=C1c2ccccc2S(=O)(=O)N1CCOc1ccc(F)cc1	Autofluor counter 24481
COc1ccc(NC(=O)CCCNC(=O)c2ccc(Cl)cc2)cc1S(=O)(=O)N1CCOCC1	none (no result: SARS 3CLpro inh)
C=CCn1c(O)c(C(C)=NCC2CCCO2)c(=O)[nH]c1=O (centres undefined)	Anthrax LF prot inconclusive
CC(C)CNC(=S)NNC(=O)c1ccc2c(c1)OCO2	Autofluor counter 17145
CCOC(=O)N1CCN(C(=S)Nc2cccc(C)c2)CC1	Autofluor counter 23824
Cc1ccc(S(=O)(=O)N2C(=O)/C(=C3\SC(=S)NC3=O)c3ccccc32)cc1	none (no result: CCHFV vOTU inh, BoNT-A LC inh2, BoNT-F LC inh, Anthrax LF prot, Autofluor counter)
Cc1ccccc1N(CC(=O)NCC1CCCO1)C(=O)C1(C)CC(=O)N=C2C=CC=CN21 (centres undefined)	Autofluor counter 23341
O=C(O)C(c1ccccc1)N1C(=O)/C(=C\c2ccc(-c3ccccc3Cl)o2)SC1=S (centres undefined)	BoNT-A LC inh2 41
CCOC(=O)N1CCN(Cc2ccccc2Cl)CC1	Autofluor counter 22232
Fc1ccc(CSc2nnc(-c3cnccn3)n2Cc2ccco2)cc1	Autofluor counter 24676
Cc1ccc(S(=O)(=O)N2CCN(C(=O)N3CCOCC3)C2C)cc1 (centres undefined)	Autofluor counter 23303
O=C(c1ccc([N+](=O)[O-])cc1)N(Cc1ccc(Cl)cc1Cl)N1C(=O)CCCC1=O	Autofluor counter 22479
COCCNc1nnc(SCC(=O)NNC(=O)c2ccccc2)s1	none
COc1ccc(C2C(C#N)=C(N)Oc3cc(O)ccc32)cc1 (centres undefined)	BoNT-F LC inh inconclusive (no result: SARS 3CLpro inh)
CN(CC(=O)Nc1cccnc1)S(=O)(=O)c1cc(Cl)ccc1Cl	BoNT-A LC inh2 inconclusive, Autofluor counter 25881 (no result: CCHFV vOTU inh)
C#CCN(CC=C)Cc1ccc(OC)cc1OC	none (no result: BoNT-A LC inh2, SARS 3CLpro inh, BoNT-F LC inh, Anthrax LF prot, Autofluor counter)
CCN(CC)CCCNS(=O)(=O)c1ccc(OC)cc1	BoNT-A LC inh2 inconclusive, Autofluor counter 17061
C#CC(CC)(CC)NC(=O)/C=C/C(=O)O	BoNT-F LC inh inconclusive, Anthrax LF prot 32, Autofluor counter inconclusive
N#Cc1ccc2nc(-c3ccc(CN4CCC5(CC4)CNc4ccccc45)cc3)c(-c3ccccc3)nc2c1	none (no result: BoNT-A LC inh2, SARS 3CLpro inh, BoNT-F LC inh, Anthrax LF prot, Autofluor counter)
CC(NC(=O)COC(=O)Cc1ccsc1)C1CC2CCC1C2 (centres undefined)	Autofluor counter 24292
Cc1ccc(N2CC(C(=O)Nc3cccnc3)CC2=O)cc1C (centres undefined)	none
COC(=O)[C@]12C[C@H](CC(=O)NCCc3ccccc3OC)C(=O)N(Cc3ccccc3)C1=C[C@H](COCc1ccccc1)O[C@@H]2C	none (no result: BoNT-A LC inh2, SARS 3CLpro inh, BoNT-F LC inh, Anthrax LF prot, Autofluor counter)
O=C(Cn1nc(-c2cccc(Cl)c2)ccc1=O)Nc1cccnc1	BoNT-A LC inh2 inconclusive, Autofluor counter 23773
O=C(Nc1ccc(Br)cc1)c1cccc(OC(=S)N2CCOCC2)c1	none
CCOC(=O)C1CCN(Cc2ccc(F)cc2)CC1	Autofluor counter 16511
COc1cccc(N2CCN(CC(=O)NCc3cccc(OC)c3OC)CC2)c1	none (no result: BoNT-A LC inh2, SARS 3CLpro inh, BoNT-F LC inh, Anthrax LF prot, Autofluor counter)
O=c1c2ccccc2nnn1CCN1CCOCC1	none
CCC(=O)N1CCc2cc(S(=O)(=O)N3CCN(c4cc(C)ccc4C)CC3)ccc21	none (no result: CCHFV vOTU inh)
CC(=O)c1ccc(Nc2cnn(C34CC5CC(CC(CC(=O)O)(C5)C3)C4)c(=O)c2Cl)cc1	none
COc1cc(NC(=O)c2ccco2)c(OC)cc1NC(=O)CCC(=O)Nc1cc(C)cc(C)c1	Autofluor counter 20576
CN(C)S(=O)(=O)N1CCN(CC(=O)Nc2ccc(Br)cc2)CC1	none
Cc1cccc(OC(C)c2ccnc3nc(/N=C/N(C)C)nn23)c1 (centres undefined)	Autofluor counter 21315
C/C(=C/C(=O)NCc1ccccc1)C(=O)O	Autofluor counter 22169
Cn1nc(C(F)(F)F)c(/C=N/OC(=O)c2ccccc2Cl)c1SCc1ccc(Cl)cc1	Autofluor counter 23366
O=c1nc2sc3ccccc3n2c(=O)n1-c1cccc(Cl)c1	none (no result: CCHFV vOTU inh)
COC(=O)c1cn[nH]c1NC(=S)Nc1ccc(C)cc1Cl	BoNT-A LC inh2 inconclusive, Autofluor counter 23473
CCN(CC)CCCN=C(C)c1c(O)n(-c2ccccc2)c(=O)[nH]c1=O	BoNT-A LC inh2 inconclusive, Autofluor counter 22362
O=C(CCC(=O)N1CCN(C2c3ccccc3-c3ccccc32)CC1)Nc1nnc(C(F)(F)F)s1	none (no result: BoNT-A LC inh2, SARS 3CLpro inh, BoNT-F LC inh, Anthrax LF prot, Autofluor counter)
